From PubChem
Most compounds without a hit are left out; they make up all but 3.4% or so of the library.
TEAD-YAP block = TEAD-YAP interaction inhibition; HEK-TIYL cells, TEAD-Gal4/YAP UAS-luciferase luminescence; inhibition, % at 9.12 µM; hit rate 1.4% among 640,000; in the data active = inhibition above about 32%;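 also: 0% = median of test compound wells and 100% = reference inhibitor wells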
GPR151 ag = activators of human GPR151. hit rate 1% among 650,000. Q8TDV0. activation, % at 11.2 µM. PathHunter beta-arrestin GPR151 cells, luminescence. AID 1508602; in the data active = activation above about 4.9%;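 also: 0% = median of compound wells and 100% = cells with positive control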
MITF inh = blocks human microphthalmia-associated transcription factor. O75030. AlphaScreen MITF homodimerization, bead proximity signal. inhibition, % at 2.6 µM. hit rate 0.91% among 650,000; in the data active = inhibition above about 50%;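 also: 0% = vehicle wells with protein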
Target sequence (O75030 whole entry, looked up): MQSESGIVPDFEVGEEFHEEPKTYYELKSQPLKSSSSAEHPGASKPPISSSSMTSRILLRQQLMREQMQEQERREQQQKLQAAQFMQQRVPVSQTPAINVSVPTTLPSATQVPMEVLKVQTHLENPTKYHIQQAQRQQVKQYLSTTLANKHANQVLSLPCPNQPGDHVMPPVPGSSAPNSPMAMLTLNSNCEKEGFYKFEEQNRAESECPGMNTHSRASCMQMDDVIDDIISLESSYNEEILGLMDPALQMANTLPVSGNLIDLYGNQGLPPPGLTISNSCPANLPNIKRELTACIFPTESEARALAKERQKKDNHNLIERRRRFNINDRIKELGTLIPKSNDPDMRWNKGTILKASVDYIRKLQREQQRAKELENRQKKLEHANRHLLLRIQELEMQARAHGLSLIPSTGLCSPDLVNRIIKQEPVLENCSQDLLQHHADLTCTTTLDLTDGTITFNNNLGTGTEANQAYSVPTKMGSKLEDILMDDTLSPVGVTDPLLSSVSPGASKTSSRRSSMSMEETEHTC
FBW7 act = human FBW7 E3 ligase activation, primary screen; normalized activity (activation), % at 26.1 µM; Q969H0; AlphaScreen FBW7–phospho-cyclin E peptide binding, activator screen; hit rate 0.13% among 650,000; in the data active = normalized activity above about 1.9%;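 also: purified mutant Fbw7 with reduced substrate affinity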
The depositor's hits bear a star.

SMILES	TEAD-YAP block	GPR151 ag	MITF inh	FBW7 act
COc1ccc(Nc2nc(-c3ccc(C(C)(C)C)cc3)nc3ccccc23)cc1	85.8*	-0.4	10.4	0.5
Cc1ccc(C(=O)Nc2ccc(Cc3ccncc3)cc2)cc1	10.3	-1.3	-6.9	0.2
O=C(COc1cccc(Cl)c1)Nc1ccccc1[N+](=O)[O-]	32.2*	1.6	-3.7	0.0
O=C(Cc1ccccc1)NCCn1ncc2c(N3CCN(c4ccc(F)cc4)CC3)ncnc21	12.1	1.1	0.1	-0.1
COc1cc(NC(=O)c2cccc(-c3ccc(C(N)=O)cc3)n2)cc(OC)c1OC	34.5*	-1.2	-8.7	-0.2
O=[N+]([O-])c1ccc2[nH]c(O)c(N=Nc3ccc(S(=O)(=O)O)cc3)c2c1	-8.2	-0.9	59.7*	-0.3
CC(=O)C1=C(C)NC(SCC(=O)Nc2c(Br)cc([N+](=O)[O-])cc2Br)=C(C#N)C1c1ccco1 (stereo not drawn)	4.6	1.5	-14.5	-0.1
CC1=C(C(=O)OCc2ccc3c(c2)OCO3)C(c2ccc(Cl)cc2)NC(=O)N1 (stereo not drawn)	76.9*	-0.4	11.0	0.0
O=C(O)CCC(=O)Nc1cccc(-c2nc3cc4ccccc4cc3[nH]2)c1	33.9*	-5.5	-29.9	0.0
O=C(c1ccco1)N1CCN(c2ncc(-c3ccccc3CO)n3ccnc23)CC1	-1.5	-3.9	-3.8	6.7*
COc1ccc(C)cc1NS(=O)(=O)c1ccc(SC)cc1	7.5	0.0	23.2	-0.4
CSc1ccc(/C=C/C(=O)OCC(=O)Nc2ccc3[nH]c(=O)[nH]c3c2)cc1	-1.2	1.7	5.9	0.1
Cn1c(=O)cc(N2CCCC2)n(Cc2ccc(F)cc2F)c1=O	1.0	-0.8	10.1	0.0
Cc1ccc(/C=C(\C#N)C(=O)N2CCCC2)s1	-17.8	-1.0	1.7	-0.1
COc1cccc(C(=O)Nn2c(=S)[nH]c3ccccc3c2=O)c1	40.1*	-0.1	-13.6	0.1
O=C(CN1CCCC1)Nc1ccc(F)c(F)c1	0.3	-1.1	8.2	0.0
COc1ccc([C@@H](C)NC(=O)CCC2(Cc3ccc(C)cc3)CCC(=O)N2)cc1 (stereo partly drawn)	9.3	0.5	-0.3	-0.1
O=C1N[C@@H](Cc2ccc(O)cc2)C(=O)N2CCN(Cc3cnn(-c4ccc(F)cc4)c3)C[C@H]12	-7.7	-1.2	0.5	-0.1
Cc1ccc(C(=O)NCC(=O)OCC(=O)Nc2ccc(Oc3ccccc3)cc2)s1	8.8	0.1	4.5	0.0
O=C1COc2cc(S(=O)(=O)Nc3cc(C(F)(F)F)cc(C(F)(F)F)c3)ccc2N1	4.6	0.5	-13.0	7.8*
Cc1ccc2[nH]c(=O)c3cc(C(=O)N4CCN(C)CC4)sc3c2c1	-0.4	-0.2	-1.1	0.0
COc1cc(Nc2nc(NC3CCC(O)CC3)nc3c2ncn3Cc2ccc(C(F)(F)F)cc2)cc(OC)c1OC (stereo not drawn)	47.0*	1.5	6.6	0.0
Cc1ccc(OCC(O)Cn2c(C3CC(=O)N(c4ccccc4F)C3)nc3ccccc32)cc1C (stereo not drawn)	32.3*	0.0	16.3	1.0
O=C(Cn1cncn1)c1ccc(Br)cc1	0.6	0.9	-5.7	-0.2
N#CC1=C(N)Oc2cc3ccccc3cc2C1c1ccc(F)cc1 (stereo not drawn)	47.0*	3.2	-6.5	-0.1
SMILES	TEAD-YAP block	GPR151 ag	MITF inh	FBW7 act
O=C(Cc1ccc(N2CCC(NCc3ccc4c(c3)OCO4)CC2)cc1)N1CCCC1	-1.6	0.6	12.0	-0.1
O=C(CNC(=O)c1ccccc1)OCc1ccc([N+](=O)[O-])cc1	-1.4	2.2	-2.1	-0.1
O=C(Nc1ccccc1-c1nc2ccccc2[nH]1)C1CC1	38.2*	0.7	3.6	0.1
Cc1ccc2nc(N3CCN(C(=O)C(F)(F)F)CC3)nc(-c3ccccc3)c2c1	0.7	-0.5	1.4	0.0
COc1cccc(C(=O)/C=C/Nc2ccc(N(C)C)cc2)c1	-8.8	-0.5	11.1	-0.3
CCOc1ccc(C2=CC(c3cc(OC)c(OC)c(OC)c3)n3nnnc3N2)cc1 (stereo not drawn)	44.1*	1.6	4.7	-0.1
CCOC(=O)c1[nH]c(C)c(C(=O)Nc2cccc(OC)c2)c1C	-2.5	1.0	14.5	0.0
O=C(/C=C/c1ccccc1[N+](=O)[O-])N1CCc2ccccc21	43.7*	-0.8	-1.6	0.0
Cc1c(N2C(=O)CS/C2=N\N=C2/C(=O)Nc3ccccc32)c(=O)n(-c2ccccc2)n1C	-3.9	0.8	18.0	0.3
CCN1/C(=C/c2ccc3ccc(C)cc3[n+]2CC)Sc2cc(OC)ccc21	87.5*	2.6	32.8	-0.5
COc1ccccc1C1C(C#N)=C(N)Oc2cc3ccccc3cc21 (stereo not drawn)	36.9*	0.3	4.1	-0.1
Cc1nnc(SCC(=O)O)n1/N=C/c1ccc2c(c1)OCO2	-7.5	1.6	-6.2	0.0
C=CCSc1nc2cc(S(N)(=O)=O)ccc2n1CCCC	-11.3	0.6	-4.2	-0.1
Oc1ccccc1-c1nc2cnccn2c1NCc1ccc2c(c1)OCO2	57.3*	-0.5	-1.2	0.4
Cc1cc(C)c(CN2CCC3(CCC(CNC(=O)c4ccn(C)n4)O3)CC2)cc1C (stereo not drawn)	0.5	1.2	-10.1	0.1
COc1ccc2c(c1)OC/C(=C\c1ccc(OC)c(O)c1)C2=O	41.8*	0.1	0.7	0.8
COc1ccc(C(=O)C[n+]2cccc3cc(OC)ccc32)cc1	52.9*	0.3	-5.3	0.0
COc1cc(NS(=O)(=O)c2ccc(-c3cc(C)no3)cc2)cc(OC)c1	60.8*	0.7	-1.4	0.1
COc1cccc(C2=CC(c3cc(OC)c(OC)c(OC)c3)n3nnnc3N2)c1 (stereo not drawn)	56.8*	-1.1	6.7	0.1
CCOc1ccc(-c2cc(C(=O)N/N=C(\C)c3ccc(OC)cc3)[nH]n2)cc1	44.3*	0.4	6.9	0.0
COc1ccc(C(=O)Nn2c(SCc3cccc(F)c3)nc3ccccc3c2=O)cc1	77.0*	0.0	-6.4	0.0
Cc1ccc(C)c(N2CCN(Cc3cccnc3)CC2)c1	9.4	-0.9	29.9	0.0
Cc1cc(C)c(C)c(S(=O)(=O)Nc2ccc(C(=O)NCc3ccccn3)cc2)c1C	-4.5	0.5	11.2	0.9
COC(=O)c1ccc(-n2nnn(C3CC(=O)C4OCC3O4)c2=S)cc1 (stereo not drawn)	8.0	-1.3	-0.9	0.1
CCCCOC(=O)c1ccc(NC(=O)CCCC)cc1	-3.5	1.0	1.5	0.1
SMILES	TEAD-YAP block	GPR151 ag	MITF inh	FBW7 act
Cc1ccc2sc(N3CCN(C(=O)c4cccs4)CC3)nc2c1C	0.0	0.7	7.1	0.1
Oc1c(C(Nc2ncccn2)c2ccc(F)cc2)ccc2cccnc12 (stereo not drawn)	0.6	2.1	14.9	0.0
Cc1cc(NC(=O)Nc2ccccc2)ccc1N1CCCCC1=O	37.3*	-10.4	-7.2	-0.4
COc1cc(OC)cc(C(=O)Nn2c(-c3cccc(C)c3)nc3ccccc3c2=O)c1	5.8	-0.1	18.9	1.9*
CS(=O)(=O)Nc1ccc(C(=O)Nc2ccccc2C(=O)NCCc2ccccc2)cc1	-23.7	-0.5	0.5	-0.1
CNC(=O)CSc1ncc(-c2ccccc2)n1Cc1ccccc1	-31.0	0.8	-10.2	-0.1
Cc1ccc(C2C3=C(Nc4[nH]c(=O)[nH]c(=O)c42)c2ccccc2C3=O)cc1 (stereo not drawn)	38.5*	-0.2	16.5	-0.4
O=C(CN1CCCC1)Nc1ccc(-c2nc3cc(NC(=O)CN4CCCC4)ccc3o2)cc1	36.4*	0.3	-2.9	0.0
O=C(c1cc(COc2ccc3ncccc3c2)on1)N1CCC(N2CCSCC2)CC1	42.9*	1.2	-9.7	0.0
